Measurements: PubChem BioAssay (NCI)
This is part of a sample that, as a whole, favours compounds with a hit. Of some 83,000 tested, about 20% had one in any assay.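 Compound tested at a single concentration for 48 hours in 96-well plates; a percent growth value below 10 was scored as active.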 The source made the active and inactive calls.

Columns and labels:
Assay in all cases: NCI-60 one-dose screen, 48 h (100 = growth as untreated, 0 = no growth, -100 = all killed)
Conditions in all cases: 10 µM unless noted
SR leukemia = tested on: SR leukemia
RPMI-8226 leukemia = tested on: RPMI-8226 leukemia
OVCAR-8 ovarian = tested on: OVCAR-8 ovarian
OVCAR-5 ovarian = tested on: OVCAR-5 ovarian
OVCAR-4 ovarian = tested on: OVCAR-4 ovarian
SK-OV-3 ovarian = tested on: SK-OV-3 ovarian
IGROV1 ovarian = tested on: IGROV1 ovarian
OVCAR-3 ovarian = tested on: OVCAR-3 ovarian
HS 578T breast = tested on: HS 578T breast
NCI/ADR-RES ovarian = tested on: NCI/ADR-RES ovarian
T-47D breast = tested on: T-47D breast
BT-549 breast = tested on: BT-549 breast
MDA-MB-435 melanoma = tested on: MDA-MB-435 melanoma
SW-620 colon = tested on: SW-620 colon
MCF7 breast = tested on: MCF7 breast
HCT-116 colon = tested on: HCT-116 colon
HCC-2998 colon = tested on: HCC-2998 colon
KM12 colon = tested on: KM12 colon

Measured: growth

C=CC[N+]1(CC)CCN=C1CCCCCCCCCCCCCCCCC (configuration not stated)
active: SR leukemia -64.7% | RPMI-8226 leukemia -54.7% | OVCAR-8 ovarian -95.2% | OVCAR-5 ovarian -97.5% | OVCAR-4 ovarian -72.2% | SK-OV-3 ovarian -78.9% | IGROV1 ovarian -86% | OVCAR-3 ovarian -94.1% | HS 578T breast -41.3% | NCI/ADR-RES ovarian -21.6% | T-47D breast -62.9% | BT-549 breast -75.9% | MDA-MB-435 melanoma -85% | SW-620 colon -89.7% | MCF7 breast -81.7% | HCT-116 colon -100% | HCC-2998 colon -73.5% | KM12 colon -97.9%

COc1ccc(-c2cn3c(ccc4ccccc43)n2)cc1
inactive: SR leukemia 102% | RPMI-8226 leukemia 92.1% | OVCAR-8 ovarian 98.8% | OVCAR-5 ovarian 112% | OVCAR-4 ovarian 101% | SK-OV-3 ovarian 92.8% | IGROV1 ovarian 78.3% | OVCAR-3 ovarian 89.7% | HS 578T breast 96.2% | NCI/ADR-RES ovarian 96.3% | T-47D breast 76.5% | BT-549 breast 97.8% | MDA-MB-435 melanoma 114% | SW-620 colon 97.5% | MCF7 breast 75.8% | HCT-116 colon 96.5% | HCC-2998 colon 109% | KM12 colon 95.2%

Cc1ccc(NC(=O)c2sc3nc4c(cc3c2N)C(=O)CCC4)cc1C
inactive: SR leukemia 22.9% | RPMI-8226 leukemia 11.4% | OVCAR-8 ovarian 31.6% | OVCAR-5 ovarian 32.6% | OVCAR-4 ovarian 76% | IGROV1 ovarian 23.9% | HS 578T breast 28.1% | NCI/ADR-RES ovarian 10.9% | T-47D breast 24.1% | BT-549 breast 48.7% | SW-620 colon 18.9% | MCF7 breast 10.7% | HCT-116 colon 28.4% | HCC-2998 colon 27.3% | KM12 colon 19.5%
active: SK-OV-3 ovarian 4.9% | OVCAR-3 ovarian -10.2% | MDA-MB-435 melanoma -55.5%

CN1CCN(Cc2ccc(NC(=O)c3[nH]ncc3Nc3ncnc4c3CCC4)cc2)CC1
inactive: OVCAR-8 ovarian 11.9% | SK-OV-3 ovarian 24.5% | IGROV1 ovarian 19.2% | HS 578T breast 16.1% | NCI/ADR-RES ovarian 71.7% | T-47D breast 32.3% | MDA-MB-435 melanoma 29.6% | MCF7 breast 11.3% | HCC-2998 colon 13.1%
active: SR leukemia -18.6% | RPMI-8226 leukemia -9.23% | OVCAR-5 ovarian -0.195% | OVCAR-4 ovarian 6.83% | OVCAR-3 ovarian -5.87% | BT-549 breast -7.15% | SW-620 colon 7.76% | HCT-116 colon 5.79% | KM12 colon 6.55%

CC(C)(C)n1cc(-c2ccnc(NCCNS(=O)(=O)c3ccccc3)c2)c(-c2cccc(O)c2)n1
inactive: SR leukemia 27.3% | RPMI-8226 leukemia 22.2% | OVCAR-8 ovarian 67.2% | OVCAR-5 ovarian 78.4% | OVCAR-4 ovarian 60.6% | SK-OV-3 ovarian 88.4% | IGROV1 ovarian 76% | OVCAR-3 ovarian 74.4% | HS 578T breast 62.4% | NCI/ADR-RES ovarian 74.8% | T-47D breast 24.3% | BT-549 breast 26.4% | MDA-MB-435 melanoma 68.3% | SW-620 colon 16.2% | MCF7 breast 36.5% | HCT-116 colon 47.2% | HCC-2998 colon 47.5% | KM12 colon 42.8%

COC(=S)SCN(CSC(=S)OC)c1ccc(Cl)cc1
inactive: SR leukemia 123% | RPMI-8226 leukemia 73.1% | OVCAR-8 ovarian 91.3% | OVCAR-5 ovarian 97.1% | OVCAR-4 ovarian 87.6% | SK-OV-3 ovarian 91.6% | IGROV1 ovarian 95.4% | OVCAR-3 ovarian 104% | HS 578T breast 88.4% | NCI/ADR-RES ovarian 79.1% | T-47D breast 70.1% | BT-549 breast 65.8% | MDA-MB-435 melanoma 95.3% | SW-620 colon 99.1% | MCF7 breast 73.5% | HCT-116 colon 79.7% | HCC-2998 colon 100% | KM12 colon 98.2%

O=C(Nc1nc(-c2ccccc2)cc(-c2ccc(Cl)cc2)n1)c1ccncc1
inactive: SR leukemia 108% | RPMI-8226 leukemia 92.3% | OVCAR-8 ovarian 100% | OVCAR-5 ovarian 104% | OVCAR-4 ovarian 90.2% | SK-OV-3 ovarian 94.6% | IGROV1 ovarian 95.3% | OVCAR-3 ovarian 98.6% | HS 578T breast 100% | NCI/ADR-RES ovarian 89.1% | T-47D breast 83% | BT-549 breast 101% | MDA-MB-435 melanoma 96.8% | SW-620 colon 90.9% | MCF7 breast 84.6% | HCT-116 colon 87.6% | HCC-2998 colon 102% | KM12 colon 100%

CCC(C)[C@@H]1NC(=O)[C@@H]2CCCN2C(=O)[C@H](Cc2ccccc2)NC(=O)[C@@H]2CCCN2C(=O)[C@H](Cc2ccccc2)NC(=O)[C@@H]2CCCN2C(=O)[C@H](Cc2ccccc2)NC1=O (some centres not stated)
inactive: SR leukemia 83.7% | RPMI-8226 leukemia 85.7% | OVCAR-8 ovarian 113% | OVCAR-5 ovarian 105% | OVCAR-4 ovarian 106% | SK-OV-3 ovarian 103% | IGROV1 ovarian 120% | OVCAR-3 ovarian 126% | HS 578T breast 106% | NCI/ADR-RES ovarian 112% | T-47D breast 98.9% | BT-549 breast 109% | MDA-MB-435 melanoma 112% | SW-620 colon 105% | MCF7 breast 87.5% | HCT-116 colon 113% | HCC-2998 colon 106% | KM12 colon 121%

CCc1ccc(C(c2ccc(CC)cc2)C(Cl)(Cl)CCl)cc1
inactive: SR leukemia 103% | RPMI-8226 leukemia 93.6% | OVCAR-8 ovarian 110% | OVCAR-5 ovarian 99.9% | OVCAR-4 ovarian 86.9% | SK-OV-3 ovarian 105% | IGROV1 ovarian 76.6% | OVCAR-3 ovarian 86.3% | HS 578T breast 65.4% | NCI/ADR-RES ovarian 91.3% | T-47D breast 77.6% | BT-549 breast 116% | MDA-MB-435 melanoma 102% | SW-620 colon 86.8% | MCF7 breast 106% | HCT-116 colon 76.3% | HCC-2998 colon 90.1% | KM12 colon 103%
